Data: the supplement of paper PMC10849652
Of roughly 7,900 targets only a part is listed; those with a hit were picked by preference. About 0.6% of all pairs of compound and target were hits.

Legend:
Experiment in all cases: log2 fold change, soluble protein after heating vs DMSO (PISA); higher = thermal stabilisation; K562 cells, 10 uM, 30 min; active = over 0.2 and 3.5 SD of the protein, either way, in both replicates (recomputed)
[1] = compound: C1=CC=C(C=C1)[C@H](COC2=CC3=C(C=C2)NC(=O)N3)NC(=O)C4=CC=CN(C4=O)CC5=CC(=C(C=C5)F)F
Method in brief: (§1)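 For each measurement, 10 μM compound was applied for 30 min to K562 cells at 2×10^6 cells/mL. Aliquots were heated for 3 min across 48°C-58°C, pooled, and extracted in PBS with 0.5% NP-40 at 4°C; the supernatant after 21,000xg for 90 min was soluble protein. This was quantified by TMTpro 16plex LC-MS/MS with channel sums equalised, and thermal stability was reported relative to control samples from duplicates, on a log2 fold-change scale.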

[2] = compound: CC1=C(SC2=C1C(=N[C@H](C3=NN=C(N32)C)CC(=O)N)C4=CC=C(C=C4)Cl)C
Method in brief: as §1

[3] = compound: CC1=C2C(=CC=C1)N=C(N(C2=O)C3=CC=CC=C3C)CN4C=NC5=C(N=CN=C54)N
Method in brief: as §1

[4] = compound: Cc1sc2c(c1C)C(c1ccc(Cl)cc1)=N[C@@H](CC(=O)OC(C)(C)C)c1nnc(C)n1-2
Method in brief: as §1

[5] = compound: c1ccc([C@@H]2C[C@H]2NC2CCNCC2)cc1
Method in brief: as §1

Measured: log2 fold change

IKZF1 (UniProt Q13422)
inactive: [1] -0.011 | [2] 0.05 | [3] 0.15 | [4] -0.009 | [5] 0.014

LDLR (UniProt P01130)
inactive: [1] -0.037 | [2] 0.014 | [3] 0.037 | [4] 0.022 | [5] 0.062

LEMD2 (UniProt Q8NC56)
inactive: [1] -0.031 | [2] 0.136 | [3] 0.114 | [4] -0.017 | [5] 0.005

LPCAT3 (UniProt Q6P1A2)
UniProt Q6P1A2, sequence (Q6P1A2 whole entry, looked up): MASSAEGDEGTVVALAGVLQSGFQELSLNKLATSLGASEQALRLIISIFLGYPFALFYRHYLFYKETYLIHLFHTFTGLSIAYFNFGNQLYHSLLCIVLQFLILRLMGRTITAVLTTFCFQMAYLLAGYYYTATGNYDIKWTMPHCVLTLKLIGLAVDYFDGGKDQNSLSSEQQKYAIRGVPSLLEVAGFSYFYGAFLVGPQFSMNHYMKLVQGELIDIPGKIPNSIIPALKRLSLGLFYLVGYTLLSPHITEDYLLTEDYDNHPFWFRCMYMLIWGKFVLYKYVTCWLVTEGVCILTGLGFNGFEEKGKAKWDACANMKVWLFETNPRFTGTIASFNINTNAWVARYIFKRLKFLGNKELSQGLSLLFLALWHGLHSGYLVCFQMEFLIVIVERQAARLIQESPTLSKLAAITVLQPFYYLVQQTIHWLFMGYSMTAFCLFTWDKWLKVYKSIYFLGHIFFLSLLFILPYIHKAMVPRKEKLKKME
inactive: [1] 0.019 | [2] 0.071 | [3] -0.011 | [4] -0.093 | [5] -0.052

MCCC2 (UniProt Q9HCC0)
inactive: [1] 0.029 | [2] 0.038 | [3] -0.027 | [4] -0.022 | [5] 0.026

IPO9 (UniProt Q96P70)
inactive: [1] 0.018 | [2] 0.063 | [3] 0.014 | [4] -0.01 | [5] 0.079

MAGEA8 (UniProt P43361)
inactive: [1] 0.075 | [2] -0.035 | [3] 0.02 | [4] -0.119 | [5] 0.077

LDLRAP1 (UniProt Q5SW96)
inactive: [1] 0.055

IPP (UniProt Q9Y573)
inactive: [1] 0.065

MAIP1 (UniProt Q8WWC4)
inactive: [1] 0.012 | [2] 0.075 | [3] 0.028 | [4] -0.026 | [5] 0.002

MAPK9 (UniProt P45984)
inactive: [1] 0.015 | [2] 0.015 | [3] 0.039 | [4] -0.042 | [5] 0.004

MFF (UniProt Q9GZY8)
inactive: [1] -0.013 | [2] 0.041 | [3] 0.064 | [4] -0.017 | [5] -0.001

LOX (UniProt P28300)
inactive: [1] -0.113

LMNB1 (UniProt P20700)
UniProt P20700, sequence (P20700 whole entry, looked up): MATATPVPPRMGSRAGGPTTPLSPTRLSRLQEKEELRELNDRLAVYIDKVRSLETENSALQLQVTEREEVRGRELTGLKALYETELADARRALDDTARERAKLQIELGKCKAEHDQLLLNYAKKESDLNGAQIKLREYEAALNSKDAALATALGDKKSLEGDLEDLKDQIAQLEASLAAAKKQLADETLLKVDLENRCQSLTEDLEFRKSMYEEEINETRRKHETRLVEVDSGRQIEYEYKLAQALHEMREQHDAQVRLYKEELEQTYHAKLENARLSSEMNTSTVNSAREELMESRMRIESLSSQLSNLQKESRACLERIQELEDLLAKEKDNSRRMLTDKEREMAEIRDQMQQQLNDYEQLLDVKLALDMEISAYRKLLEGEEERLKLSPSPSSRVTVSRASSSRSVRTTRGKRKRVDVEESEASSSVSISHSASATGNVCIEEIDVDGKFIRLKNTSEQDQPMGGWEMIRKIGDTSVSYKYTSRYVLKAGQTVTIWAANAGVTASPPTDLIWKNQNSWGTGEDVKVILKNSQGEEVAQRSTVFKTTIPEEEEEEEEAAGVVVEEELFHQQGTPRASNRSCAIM
inactive: [1] 0.08 | [2] -0.005 | [3] -0.009 | [4] -0.018 | [5] 0.042

LSS (UniProt P48449)
inactive: [1] -0.077 | [2] 0.059 | [3] 0.127 | [4] -0.018 | [5] 0.087

KDM3B (UniProt Q7LBC6)
UniProt Q7LBC6, sequence (Q7LBC6 whole entry, looked up): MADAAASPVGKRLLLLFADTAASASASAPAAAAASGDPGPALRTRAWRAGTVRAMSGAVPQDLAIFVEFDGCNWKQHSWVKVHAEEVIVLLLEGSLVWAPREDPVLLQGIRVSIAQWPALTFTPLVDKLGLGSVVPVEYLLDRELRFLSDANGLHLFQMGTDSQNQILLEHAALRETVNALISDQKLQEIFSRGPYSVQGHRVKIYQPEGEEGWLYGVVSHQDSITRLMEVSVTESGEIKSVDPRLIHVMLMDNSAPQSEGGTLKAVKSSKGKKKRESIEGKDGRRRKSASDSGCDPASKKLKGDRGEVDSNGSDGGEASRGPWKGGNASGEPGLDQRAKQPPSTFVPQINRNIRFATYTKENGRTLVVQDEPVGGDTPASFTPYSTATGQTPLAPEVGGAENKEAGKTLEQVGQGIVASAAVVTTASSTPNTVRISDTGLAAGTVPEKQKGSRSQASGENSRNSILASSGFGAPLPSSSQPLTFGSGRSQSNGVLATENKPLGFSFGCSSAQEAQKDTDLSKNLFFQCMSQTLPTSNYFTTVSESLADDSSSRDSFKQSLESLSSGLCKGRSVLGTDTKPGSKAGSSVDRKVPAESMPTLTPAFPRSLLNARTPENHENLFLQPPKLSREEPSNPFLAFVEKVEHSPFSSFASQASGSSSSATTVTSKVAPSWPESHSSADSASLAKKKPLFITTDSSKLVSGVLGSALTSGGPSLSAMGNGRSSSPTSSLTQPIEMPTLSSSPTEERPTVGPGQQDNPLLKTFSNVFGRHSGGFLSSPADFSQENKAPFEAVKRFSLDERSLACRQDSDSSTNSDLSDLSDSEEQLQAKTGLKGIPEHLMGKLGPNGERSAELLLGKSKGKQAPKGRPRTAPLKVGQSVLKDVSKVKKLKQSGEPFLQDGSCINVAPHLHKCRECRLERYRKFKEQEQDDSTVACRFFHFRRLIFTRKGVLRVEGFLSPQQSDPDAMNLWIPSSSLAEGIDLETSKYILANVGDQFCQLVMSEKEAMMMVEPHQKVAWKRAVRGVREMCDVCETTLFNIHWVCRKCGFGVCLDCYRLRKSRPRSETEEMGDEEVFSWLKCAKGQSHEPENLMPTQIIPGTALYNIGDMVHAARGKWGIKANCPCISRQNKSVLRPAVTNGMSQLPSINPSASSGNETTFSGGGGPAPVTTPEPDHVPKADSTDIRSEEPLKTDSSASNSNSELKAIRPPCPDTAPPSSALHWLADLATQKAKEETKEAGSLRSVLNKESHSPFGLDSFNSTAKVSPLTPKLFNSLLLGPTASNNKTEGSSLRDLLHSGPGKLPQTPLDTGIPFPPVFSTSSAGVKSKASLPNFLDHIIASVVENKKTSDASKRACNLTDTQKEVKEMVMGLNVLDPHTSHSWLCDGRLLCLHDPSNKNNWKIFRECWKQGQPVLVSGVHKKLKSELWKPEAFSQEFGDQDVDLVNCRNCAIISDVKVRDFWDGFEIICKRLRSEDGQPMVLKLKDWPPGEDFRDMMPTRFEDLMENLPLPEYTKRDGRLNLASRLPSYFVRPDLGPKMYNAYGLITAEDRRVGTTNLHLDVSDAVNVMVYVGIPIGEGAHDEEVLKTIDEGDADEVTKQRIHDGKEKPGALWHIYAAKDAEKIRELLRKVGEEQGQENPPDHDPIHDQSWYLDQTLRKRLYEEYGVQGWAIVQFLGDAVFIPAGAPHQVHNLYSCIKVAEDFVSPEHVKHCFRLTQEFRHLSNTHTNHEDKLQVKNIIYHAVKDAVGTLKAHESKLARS
inactive: [1] -0.013 | [2] 0.026 | [3] 0.08 | [4] 0.038 | [5] 0.071

MIF (UniProt P14174)
inactive: [1] -0.101 | [2] 0.016 | [3] 0.015 | [4] -0.083 | [5] 0.004

LAPTM4B (UniProt Q86VI4)
inactive: [1] -0.12

LMBR1 isoform 3 (UniProt Q8WVP7)
inactive: [1] -0.194 | [2] 0.147 | [3] -0.134 | [4] -0.349 | [5] 0.078

MARCHF3 (UniProt Q86UD3)
inactive: [1] -0.096

LMBRD2 (UniProt Q68DH5)
inactive: [1] 0.029 | [2] 0.084 | [3] 0.06 | [4] -0.12 | [5] -0.035

MAPK12 (UniProt P53778)
inactive: [1] -0.022 | [2] 0.017 | [3] 0.026 | [4] 0.008 | [5] -0.002

LGALS8 isoform 2 (UniProt O00214)
inactive: [1] -0.032 | [2] 0.011 | [3] -0.166 | [4] -0.022 | [5] -0.12

MAGOHB (UniProt Q96A72)
inactive: [1] 0.02 | [2] 0.042 | [3] 0.079 | [4] -0.153 | [5] -0.129

LEO1 (UniProt Q8WVC0)
inactive: [1] -0.009 | [2] 0.046 | [3] -0.009 | [4] -0.016 | [5] -0.011

ILF3 (UniProt Q12906)
inactive: [1] 0.06

INPP5B (UniProt P32019)
UniProt P32019, sequence (P32019 whole entry, looked up): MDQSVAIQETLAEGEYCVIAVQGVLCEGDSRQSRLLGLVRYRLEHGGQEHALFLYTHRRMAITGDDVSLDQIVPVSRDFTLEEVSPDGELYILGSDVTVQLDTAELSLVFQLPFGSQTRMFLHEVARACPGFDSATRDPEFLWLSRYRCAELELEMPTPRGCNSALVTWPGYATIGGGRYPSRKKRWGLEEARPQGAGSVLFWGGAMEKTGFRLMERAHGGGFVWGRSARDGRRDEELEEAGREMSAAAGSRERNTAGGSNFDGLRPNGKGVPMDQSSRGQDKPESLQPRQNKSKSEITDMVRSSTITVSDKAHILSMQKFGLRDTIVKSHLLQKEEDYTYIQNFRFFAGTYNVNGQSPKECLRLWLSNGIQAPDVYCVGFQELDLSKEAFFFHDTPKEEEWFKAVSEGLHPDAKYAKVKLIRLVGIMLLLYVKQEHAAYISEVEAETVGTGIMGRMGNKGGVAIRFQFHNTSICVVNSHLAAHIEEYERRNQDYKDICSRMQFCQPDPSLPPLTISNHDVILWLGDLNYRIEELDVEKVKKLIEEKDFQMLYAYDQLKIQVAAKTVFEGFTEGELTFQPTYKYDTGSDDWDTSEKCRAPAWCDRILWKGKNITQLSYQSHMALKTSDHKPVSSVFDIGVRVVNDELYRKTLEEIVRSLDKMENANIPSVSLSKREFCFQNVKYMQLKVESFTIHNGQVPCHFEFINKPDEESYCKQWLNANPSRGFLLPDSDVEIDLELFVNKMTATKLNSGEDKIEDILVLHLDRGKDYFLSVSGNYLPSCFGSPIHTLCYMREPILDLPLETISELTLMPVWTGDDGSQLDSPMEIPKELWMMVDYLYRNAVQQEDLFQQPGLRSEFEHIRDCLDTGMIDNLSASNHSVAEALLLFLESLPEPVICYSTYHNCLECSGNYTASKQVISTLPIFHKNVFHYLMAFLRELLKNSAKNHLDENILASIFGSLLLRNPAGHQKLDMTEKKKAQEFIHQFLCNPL
inactive: [1] -0.067 | [2] 0.056 | [3] 0.024 | [4] 0.086 | [5] -0.035

KIF13A (UniProt Q9H1H9)
inactive: [1] 0.022 | [2] 0.039 | [3] 0.054 | [4] -0.059 | [5] -0.027

KMT2C isoform 3 (UniProt Q8NEZ4)
inactive: [1] 0.032 | [2] 0.04 | [3] 0.017 | [4] -0.076 | [5] -0.001

LIMD1 (UniProt Q9UGP4)
inactive: [1] 0.006 | [2] 0.004 | [3] -0.014 | [4] -0.005 | [5] 0.028

MICOS13 (UniProt Q5XKP0)
UniProt Q5XKP0, sequence (Q5XKP0 whole entry, looked up): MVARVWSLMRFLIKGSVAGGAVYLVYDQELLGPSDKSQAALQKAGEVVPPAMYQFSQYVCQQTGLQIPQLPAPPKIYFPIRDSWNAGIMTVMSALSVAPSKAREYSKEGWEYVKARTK
inactive: [1] -0.018 | [2] 0.07 | [3] -0.032 | [4] 0 | [5] 0.003

MAP4 isoform 5 (UniProt P27816)
inactive: [1] 0.077

IMMT isoform 4 (UniProt Q16891)
inactive: [1] 0.005 | [2] 0.021 | [3] 0.026 | [4] -0.025 | [5] -0.008

LRFN1 (UniProt Q9P244)
inactive: [1] -0.069 | [2] 0.183 | [3] 0.042 | [4] -0.02 | [5] -0.411

METTL18 (UniProt O95568)
inactive: [1] 0 | [2] -0.027 | [3] 0.061 | [4] -0.055 | [5] 0.028

INPP1 (UniProt P49441)
inactive: [1] -0.017 | [2] -0.002 | [3] 0.125 | [4] -0.002 | [5] 0.01

MAP2K3 isoform 3 (UniProt P46734)
inactive: [1] -0.091 | [2] -0.051 | [3] 0.05 | [4] 0.026 | [5] 0.016

MGST1 (UniProt P10620)
UniProt P10620, sequence (P10620 whole entry, looked up): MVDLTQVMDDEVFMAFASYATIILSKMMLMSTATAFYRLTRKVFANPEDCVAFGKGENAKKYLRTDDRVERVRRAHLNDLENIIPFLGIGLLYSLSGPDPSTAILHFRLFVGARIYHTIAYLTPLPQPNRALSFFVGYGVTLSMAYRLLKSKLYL
inactive: [1] -0.061 | [2] 0.032 | [3] -0.11 | [4] 0.05 | [5] 0.008

LMNB2 (UniProt Q03252)
inactive: [1] 0.04 | [2] 0.052 | [3] 0.062 | [4] -0.04 | [5] 0.053

LBR (UniProt Q14739)
inactive: [1] -0.105 | [2] 0.051 | [3] 0.011 | [4] -0.054 | [5] -0.005

IPO13 (UniProt O94829)
UniProt O94829, sequence (O94829 whole entry, looked up): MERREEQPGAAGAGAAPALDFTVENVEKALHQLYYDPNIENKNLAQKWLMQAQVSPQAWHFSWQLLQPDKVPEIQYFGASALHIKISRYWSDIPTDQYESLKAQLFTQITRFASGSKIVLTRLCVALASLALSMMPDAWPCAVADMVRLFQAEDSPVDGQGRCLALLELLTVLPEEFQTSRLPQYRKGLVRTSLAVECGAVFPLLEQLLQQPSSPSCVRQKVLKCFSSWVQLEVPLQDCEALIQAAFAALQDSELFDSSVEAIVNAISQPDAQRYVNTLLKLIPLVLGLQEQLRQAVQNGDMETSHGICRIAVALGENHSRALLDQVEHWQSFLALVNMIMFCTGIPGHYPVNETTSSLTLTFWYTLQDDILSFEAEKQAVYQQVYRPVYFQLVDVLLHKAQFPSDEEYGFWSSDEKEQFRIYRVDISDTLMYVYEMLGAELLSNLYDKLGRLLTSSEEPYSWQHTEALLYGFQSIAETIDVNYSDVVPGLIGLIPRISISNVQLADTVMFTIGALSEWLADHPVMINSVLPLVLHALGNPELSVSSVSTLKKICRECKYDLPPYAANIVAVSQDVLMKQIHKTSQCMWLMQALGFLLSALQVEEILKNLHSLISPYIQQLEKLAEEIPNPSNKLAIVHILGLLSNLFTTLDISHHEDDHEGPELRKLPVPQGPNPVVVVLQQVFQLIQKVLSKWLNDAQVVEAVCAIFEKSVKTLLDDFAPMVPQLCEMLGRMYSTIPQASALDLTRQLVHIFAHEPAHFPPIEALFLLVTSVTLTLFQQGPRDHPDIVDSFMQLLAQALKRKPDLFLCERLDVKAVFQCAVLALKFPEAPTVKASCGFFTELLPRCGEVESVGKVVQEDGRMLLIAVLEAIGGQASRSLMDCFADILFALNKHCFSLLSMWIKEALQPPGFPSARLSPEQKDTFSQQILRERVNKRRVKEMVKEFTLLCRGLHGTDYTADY
inactive: [1] -0.005 | [2] 0.008 | [3] 0.098 | [4] 0.037 | [5] 0.034

KDELR2 (UniProt P33947)
inactive: [1] -0.038 | [2] -0.015 | [3] 0.076 | [4] -0.137 | [5] 0.115

MFSD5 isoform 2 (UniProt Q6N075)
inactive: [1] 0.071 | [2] 0.08 | [3] 0.112 | [4] -0.049 | [5] -0.055

LTN1 isoform 3 (UniProt O94822)
inactive: [1] -0.058 | [2] 0.015 | [3] 0.08 | [4] -0.003 | [5] -0.005

KPNA1 (UniProt P52294)
inactive: [1] -0.03 | [2] -0.049 | [3] 0.079 | [4] -0.003 | [5] -0.001

KRAS isoform 2 (UniProt P01116)
inactive: [1] -0.002 | [2] -0.065 | [3] 0.096 | [4] 0.005 | [5] 0.053

KPNB1 (UniProt Q14974)
inactive: [1] -0.035 | [2] -0.018 | [3] -0.024 | [4] 0.001 | [5] -0.021

LSR (UniProt Q86X29)
inactive: [1] -0.016 | [2] 0.033 | [3] 0.006 | [4] -0.034 | [5] 0.015

LEMD3 (UniProt Q9Y2U8)
inactive: [1] 0.067 | [2] 0.034 | [3] 0.119 | [4] -0.031 | [5] -0.01

LONP2 (UniProt Q86WA8)
inactive: [1] -0.036 | [2] 0.009 | [3] 0.02 | [4] 0.009 | [5] -0.147

KPNA6 (UniProt O60684)
inactive: [1] -0.017 | [2] -0.046 | [3] 0.093 | [4] 0.105 | [5] 0.07

KCT2 (UniProt Q8NC54)
inactive: [1] 0.046 | [2] 0.024 | [3] -0.01 | [4] -0.014 | [5] 0.028

LYN (UniProt P07948)
inactive: [1] 0.035 | [2] 0.038 | [3] 0.013 | [4] 0.028 | [5] -0.043

IL27RA (UniProt Q6UWB1)
inactive: [1] 0.021 | [2] 0.144 | [3] 0.002 | [4] 0.097 | [5] 0.096

MIEF1 (UniProt L0R8F8)
inactive: [1] 0.072 | [2] 0.026 | [3] 0.039 | [4] -0.092 | [5] 0.007

MAPKAPK5 (UniProt Q8IW41)
inactive: [1] 0.042 | [2] 0.001 | [3] 0.015 | [4] -0.069 | [5] -0.009

MARK3 (UniProt P27448)
inactive: [1] -0.042 | [2] 0.039 | [3] 0.104 | [4] 0.121 | [5] 0.004
